p97 inhibitor: inhibitors of human p97 ATPase, primary screen, biochemical; Transitional endoplasmic reticulum ATPase (Homo sapiens), P55072; recombinant p97 ATPase, Kinase-Glo ATP luminescence, 3 h; inhibition, % at 8 µM; 220,000 compounds, 0.42% hits; AID 1481, 2009; in the data active means inhibition above about 15%;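 further: 0% = DMSO vehicle and 100% = wells lacking enzyme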
Redox H2O2 prof: compounds producing H2O2 with reducing agent – biochemical, NIH compound library profiling, artefact control for MLSCN library redox annotation, primary screen; 200,000 compounds, 0.03% hits; DTT-dependent redox cycling H2O2, phenol red/HRP absorbance; 100% = 100 µM peroxide control, 0% = buffer; activation, % at 10 µM;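 active means activation of at least 50% relative to the plate's high and low controls in the primary single-dose screen; inactive means activation below 50%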;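 further: compound incubated with DTT at 0.8 mM final as the reducing agent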
LYPLA2 inh: LYPLA2 inhibitors, primary screen, counter-screen for PME1 inhibitor project, biochemical, fluorescence polarization, FP-Rh probe ABPP | recombinant LYPLA2 | inhibition, % at 5.9 µM | 320,000 compounds, 0.38% hits | AID 2177, 2009;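 active means inhibition above the screen-wide mean plus 3 SD, limit set per campaign, cut at about 26% in these data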;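 further: 0% = LYPLA2 with DMSO and 100% = wells lacking LYPLA2 enzyme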
Target sequence (O95372 whole entry, looked up): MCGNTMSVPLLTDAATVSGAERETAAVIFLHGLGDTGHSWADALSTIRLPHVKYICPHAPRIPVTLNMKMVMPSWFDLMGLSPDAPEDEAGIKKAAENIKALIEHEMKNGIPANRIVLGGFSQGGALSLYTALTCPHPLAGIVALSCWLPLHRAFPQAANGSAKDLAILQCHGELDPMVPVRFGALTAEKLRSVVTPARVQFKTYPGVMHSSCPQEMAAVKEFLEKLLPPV
LYPLA1 counter: LYPLA1 inhibitors, primary screen, counter-screen for PME1 inhibitor project, biochemical, fluorescence polarization, FP-Rh probe ABPP; recombinant LYPLA1; inhibition, % at 5.9 µM; Acyl-protein thioesterase 1 (Homo sapiens), O75608; 320,000 compounds, 0.16% hits;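 active means inhibition above the mean of all tested compounds plus 3 SD, set per campaign, cut at about 14% in these data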;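 further: inhibitors block serine hydrolase probe labeling of LYPLA1 so polarization falls; 0% = enzyme with DMSO and 100% = wells lacking LYPLA1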
Target sequence (O75608 whole entry, looked up): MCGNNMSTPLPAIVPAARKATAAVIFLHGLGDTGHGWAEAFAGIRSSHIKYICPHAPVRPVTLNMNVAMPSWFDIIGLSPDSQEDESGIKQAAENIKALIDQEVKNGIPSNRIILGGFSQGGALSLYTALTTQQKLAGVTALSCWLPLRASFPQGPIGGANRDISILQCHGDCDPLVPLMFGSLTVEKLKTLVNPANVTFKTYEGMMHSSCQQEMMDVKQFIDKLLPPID
LYPLA1 confirm: LYPLA1 inhibitors, retest, confirmation, counter-screen for PME1 inhibitor project, biochemical, fluorescence polarization, FP-Rh probe ABPP. shares compounds with LYPLA1 counter. recombinant LYPLA1. inhibition, % at 5.9 µM. 480 compounds, 69% hits. AID 2233, 2010;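 active means mean inhibition across replicates above the hit cutoff set in the primary screen, cut at about 15% in these data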;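 further: loss of FP-Rh probe labeling of LYPLA1 seen as lower polarization; 0% = LYPLA1 with DMSO and 100% = wells lacking LYPLA1 enzyme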
The depositor's hits bear a star; / = no result given; + = active, no number. An excerpt weighted towards active compounds, which were near 0.74% of everything screened.

SMILES	p97 inhibitor	Redox H2O2 prof	LYPLA2 inh	LYPLA1 counter	LYPLA1 confirm
Cc1ccc(C(=O)NC(NCc2ccco2)C(Cl)(Cl)Cl)cc1 (centres undefined)	7	0	2	1	/
COc1ccc(S(=O)(=O)Nc2ccc(Cc3ccncc3)cc2)cc1C	/	/	4	36*	47*
Cc1nc(C(=O)Nc2ccc(Cl)cc2)sc1C1(C)CC(c2cccc([N+](=O)[O-])c2)=NO1 (centres undefined)	/	/	-4	-6	/
COc1cc(OC)cc(C(=O)NCC(=O)OCC(=O)N2CC(C)CC(C)C2)c1 (centres undefined)	2	0	-5	-2	/
Cc1ccc2nc(-c3sc4nc(C)cc(C)c4c3N)[nH]c2c1	3	1	9	15*	2
ClCc1csc(-c2ccccc2Cl)n1	-3	-1	0	-4	/
O=C1CC2(CCN(C(=O)COc3ccc(Cl)cc3)CC2)Oc2ccccc21	/	/	20	16*	21*
COc1cc(S(=O)(=O)NCc2ccccc2)ccc1-n1cnnn1	/	/	5	15*	2
Cc1cc(C)c2c(N)c(C(=O)Nc3ncc(C)s3)sc2n1	-6	0	-6	28*	21*
CCOC(=O)c1cccc(NC(=O)c2ccc3c(c2)C(=O)N(CC2CCCO2)C3=O)c1 (centres undefined)	/	/	3	28*	31*
O=C(CSc1nnc(-c2ccco2)o1)N1CCN(c2ccccc2)CC1	1	-2	4	20*	28*
CN(C)CCNC(=O)CNC(=S)N(Cc1ccccc1)Cc1cccnc1	-6	-1	-1	-2	/
COCCn1c(C)c(C)c(S(=O)(=O)c2ccccc2)c1N	/	/	17	16*	13
CCC(C)(C)C1CCC2(CC1)NC(=O)N(CC(=O)N(C)Cc1ccc3c(c1)OCCO3)C2=O (centres undefined)	/	/	3	1	/
Nc1nc(-c2ccc(Cl)cc2)nc(-c2ccc(Cl)cc2)n1	1	/	4	1	/
CS(=O)(=O)N1CCN=C1SCc1ccc([N+](=O)[O-])cc1	0	0	5	+	0
O=C1C(Cc2c[nH]c3ccccc23)NC(=S)N1Cc1ccccc1 (centres undefined)	4	0	-7	38*	1
Cc1ccc(NC2CCCN(C(=O)CCn3nccc3C)C2)cc1C (centres undefined)	/	/	8	3	/
COc1ccc(OC(C)C(=O)N2CCCc3ccccc32)cc1 (centres undefined)	1	0	3	4	/
CCCCNCc1ccc(OCc2ccc(Cl)nc2)c(OC)c1	-1	/	10	15*	3
CCOC(=O)N1CCN(C(=O)c2cn(C)c3ccc(S(=O)(=O)N4CCOCC4)cc3c2=O)CC1	/	/	2	6	/
Cc1ccc2nc(/C(C#N)=C\c3ccc(N4CCOCC4)o3)[nH]c2c1	-1	1	-46	-23	/
CCOC(=O)Cc1cnc(NC(=O)CSc2nc(C)c(CC)c(=O)[nH]2)s1	4	1	3	4	/
O=C(O)c1cccc(N/N=C/c2cc(Br)cc(Br)c2O)c1	10	0	14	24*	20*
CC(C)[C@@H](C(=O)N1CCNCC1)n1cc(CCO)nn1	4	0	-1	0	/
SMILES	p97 inhibitor	Redox H2O2 prof	LYPLA2 inh	LYPLA1 counter	LYPLA1 confirm
O=C(CN1CCCC1)Nc1c(Cl)cccc1Cl	/	/	7	0	/
O=c1[nH]nc(CNc2ccc(C(F)(F)F)cc2)c2ccccc12	-6	-2	0	-5	/
CC1CC(=O)Nc2ccccc2S1(=O)=O (centres undefined)	6	-1	11	18*	5
Cc1ccc(OCC(=O)N2CCN(c3ccc([N+](=O)[O-])c(N4CCOCC4)c3)CC2)cc1	4	-4	8	41*	49*
O=C(Nc1cccc2ncccc12)c1ccc(Cl)cc1	/	/	0	29*	3
COC(=O)C(=C/C=C/N1CCOCC1)C(=O)OC	4	/	14	15*	-1
COc1ccc(OC)c(S(=O)(=O)Nc2c(C)cccc2C)c1	-1	-1	-8	-7	/
O=C(COc1ccccc1)N1CCN(C(=O)c2ccccc2F)CC1	/	/	4	-3	/
CCOC(=O)NC(=O)/C(C#N)=C\Nc1sccc1C(=O)OC	2	0	31*	20*	3
O=C(CSc1n[nH]c(=O)[nH]c1=O)Nc1ccc2c(c1)C(=O)c1ccccc1C2=O	10	/	16	14*	5
NC(=O)c1cc(N)ccc1N1CCCC1	8	0	9	2	/
O=C(CN1CCN(c2ccc(Cl)cc2)CC1)NCc1ccccc1	-3	1	7	3	/
Cc1cccc(C)c1NC(=O)CNC(=O)c1cccnc1	/	/	1	2	/
COc1ccc(OC)c(NC(=O)C2CCC(CNc3c(N4CCC(C)CC4)c(=O)c3=O)CC2)c1 (centres undefined)	1	0	6	45*	44*
O=C(COc1ccc(Br)cc1)N1CCN(c2ccc([N+](=O)[O-])c(N3CCCCC3)c2)CC1	-5	2	7	66*	76*
Cc1cc(C)c2oc(C(=O)N3CCN(Cc4ccccc4)CC3)cc(=O)c2c1	/	/	-6	21*	26*
COc1ccccc1NC1=C(NC(C)=O)C(=O)c2ccccc2C1=O	-5	-1	/	/	/
O=C(O)c1nn(CC(=O)N(C2CCCCC2)C2CCCCC2)c(=O)c2ccccc12	2	0	5	1	/
CCCOc1ccc(/C(CC)=N/NC(=O)C2(C)CC2(Br)Br)cc1 (centres undefined)	7	2	28*	17*	3
CCOCCn1c(=NC(=O)c2ccc(S(=O)(=O)N3CCOCC3)cc2)sc2cc(S(N)(=O)=O)ccc21	/	/	15	15*	15*
COc1ccccc1NC(=O)CNC(=O)c1ccc(Br)o1	/	/	3	-3	/
O=C(CC1N=C(Cc2ccccc2)NNC1=O)N/N=C/c1ccc([N+](=O)[O-])cc1 (centres undefined)	7	0	-3	26*	23*
COC(=O)/C(C#N)=C\c1c(OC)[nH]c2ccccc12	7	/	-1	20*	3
CN(C(=O)c1ccc(NC(=O)Cc2cccc([N+](=O)[O-])c2)cc1)C1CC1	/	/	18	42*	35*
O=C(OCc1cccc(Cl)c1)c1cc(S(=O)(=O)N2CCCCC2)ccc1N1CCOCC1	/	/	-6	-2	/
CC1CCN(S(=O)(=O)c2ccc(C(=O)NNC(=O)C3CC3)cc2)CC1	5	-1	8	-2	/
